Results taken from the supplement of paper PMC10338343.
± gives the standard deviation. In all, about 8,200 sequences were measured (“pre-steady-state target cleavage rate”: median about 0.024, highest 2% from about 1.3 on). Shown is part of a subset that was picked to be rich in the highest values.

Test system: MIWI (PIWIL1) piRISC loaded with L1MC piRNA (30 nt)
Experiment: pre-steady-state target cleavage rate (min^-1); MIWI and MILI are mouse PIWI proteins and EfPiwi is from a freshwater sponge; tags in brackets are library labels; higher = faster piRNA-guided slicing of the target
Conditions: guide: L1MC piRNA 5'p-UAACUAAAUACUAUGCAAGCUGUAGGUCCU
Method in brief: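 The method was Cleave-'n-Seq, in which uncleaved targets from a transcribed, DNA-blocked target RNA library were sequenced after exposure to active affinity-purified piRISC carrying one synthetic guide, with or without GTSF1 partner protein. Reactions contained 0.1 nM library, 1 nM piRISC and, where present, 500 nM GTSF1 in HEPES–potassium acetate buffer at 33 °C for 0–8 or 0–960 min. Reads were normalised to depth and to weakly complementary targets, three trials were pooled, and k3 was capped at 0.0001 min^-1. The pre-steady-state cleavage rate came from a burst-and-steady-state fit.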

[1] = auxiliary factor: 500 nM mouse GTSF1
[2] = auxiliary factor: none (no GTSF1)

Sequence	pre-steady-state target cleavage rate [1]	pre-steady-state target cleavage rate [2]
UCCUGGAUGUCCUUGCAUAGUAUUGAGUUA	0.142 ± 0.031	0.00653 ± 0.0024
UCCUGGAUGUCCUUGCUUAGUAUUUAGUAA	0.00726 ± 0.004	–
UCCACCUACAGCAAGCAUAGUAUUUAGAAA	0.243 ± 0.035	–
AGGACCUACAGCUUGCGUAGUAUUUAGUUA	1.24 ± 0.077	0.075 ± 0.013
AGGACCUACAGCUUGCAUAGUAUUUAGUUUA	1.27 ± 0.067	0.11 ± 0.019
AGGAGCUACAGCUUGCAUAGUAUUAAGUUA	0.783 ± 0.065	0.0457 ± 0.0092
UCCUGGAUCAGCUUGCAUAGUAUUUAGCUA	0.0164 ± 0.0052	0.00651 ± 0.0022
UCGACCUACAGGCUUGCAUAGUAUUUAGUUA	1.07 ± 0.045	0.07 ± 0.011
AGGACCUACAGCUUGCUUAGAAUUUAGUUA	0.377 ± 0.04	0.00929 ± 0.0032
ACGACCAACAGCUUGCAUAGUAUUUAGUUA	1.64 ± 0.055	0.0972 ± 0.018
UCCUGGAUCAGCAUGCAUAGUAUUUUGUUA	0.517 ± 0.03	0.00866 ± 0.003
UCGACCAACAGGUUGCAUAGUAUUUAGUUA	1.16 ± 0.049	0.0326 ± 0.006
UCGACCUACUGCUUGCAUAGUAUUUAGUAA	0.797 ± 0.036	0.0434 ± 0.0074
UCCUGGUAAAGCUUGCAUAGUAUUUAGUUA	0.551 ± 0.037	0.0419 ± 0.0086
UCGACCUACAGCAAGCAUAGUAUUUAGUUA	1.4 ± 0.083	0.00748 ± 0.0028
UGCUGCUACAGCUUGCAUAGUAUUUAGUAA	0.875 ± 0.084	0.0204 ± 0.0041
UCCUGGAACAGCUUGCAUAAUAUUUAGUUA	0.559 ± 0.045	0.0418 ± 0.0079
UCGACCUACUGCUUGCAAAGUAUUUAGUUA	1.33 ± 0.037	0.051 ± 0.01
AGGACCUACAGGAAGCAUAGUAUUUAGUUA	0.977 ± 0.08	0.0104 ± 0.0029
UCGAGCAACAGCUUGCAUAGUAUUUAGUUA	1.29 ± 0.044	0.076 ± 0.013
UCCUGGUACACCUUGCAUAGUAAUUAGUUA	0.546 ± 0.1	0.00728 ± 0.0025

Sequence	pre-steady-state target cleavage rate [1]	pre-steady-state target cleavage rate [2]
UCGACCUACUGCUUGCAUAGUAUUUAGUUA	1.41 ± 0.035	0.0694 ± 0.011
UCGACCUACAGCCUUGCAUAGUAUUUAGUUA	1.28 ± 0.046	0.0668 ± 0.014
UGGACGCUACAGCUUGCAUAGUAUUUAGUUA	1.15 ± 0.076	0.0759 ± 0.013
UCCUCCUUACAGCUUGCAUAGUAUUUAGUUA	1.3 ± 0.052	0.0583 ± 0.011
AGGACCUACAGCUAUGCAUAGUAUUUAGUUA	0.962 ± 0.052	0.0545 ± 0.011
UCCACCUACAGCUUCCAUAGUAUUUACAAA	0.0165 ± 0.008	–
UCGACGUACAGCUUGGAUAGUAUUUAGUUA	1.24 ± 0.042	0.0503 ± 0.0083
AGGACCAACAGCUUGCAUAGUAUUUAGUAA	0.974 ± 0.079	0.0722 ± 0.014
AGGUCCUACAGCUUGCAUAGUAUUUACAAA	0.428 ± 0.076	0.00841 ± 0.003
UCCACCUACAGCUUGCAUAGUAUUUGGUUA	0.555 ± 0.038	0.0358 ± 0.0079
UGGACGAUCAGCUUGCAUAGUAUUUAGUUA	1.47 ± 0.071	0.0852 ± 0.016
AGGCACCUACAGCUUGCAUAGUAUUUAGUUA	2.18 ± 0.8	2.2 ± 1.8
AGGACCUAGAGCUUGCAAAGUAUUUAGUUA	1.17 ± 0.054	0.0284 ± 0.0069
UCCUCCUACCAGCUUGCAUAGUAUUUAGUUA	1.15 ± 0.055	0.0479 ± 0.011
UCCUGGAUGAGCUUGCAUAGUAAUUAGAUA	0.136 ± 0.034	0.00679 ± 0.0036
AGGACCUUCAGCUUGCAUAGUAUAUAGUUA	0.827 ± 0.057	0.0427 ± 0.009
UCCACCUACAGCUUGCUUAGUAUUUAGUAA	0.484 ± 0.044	0.0103 ± 0.0023
UCCUGGAACAGCUUGCACAGUAUUUAGUUA	1.01 ± 0.035	0.0853 ± 0.018
AGGACCUACAGCAAGCAUAGUAUUUAGUUA	1.2 ± 0.069	0.0105 ± 0.0035
UCCUGGAUGUGCUUGCAUAGUAUUUAGGUUA	0.191 ± 0.02	0.0232 ± 0.0058
UCCUGGUACAGGUUGCAUAGUAUUUACUUA	0.125 ± 0.035	0.00733 ± 0.003
